This is an account of results in ChEMBL document CHEMBL3433997, “St. Jude Leishmania screening dataset” (2016).

One may read the inhibition as the drop in the measured response relative to a control, in per cent.

Holding throughout (assay type): functional
Experiment [1] deals with Solute carrier family 2, facilitated glucose transporter member 1 (Homo sapiens) (UniProt P11166). In words: ST_JUDE_LEISH: Cytotoxicity at 2uM final concentration against transgenic Leishmania Mexicana promastigotes LmGLUT1 that are glucose transport deficient and complemented with the human glucose transporter GLUT1. Activity is measured by DNA content using SYBR green in vitro.
Sequence of Solute carrier family 2, facilitated glucose transporter member 1 (Homo sapiens) (P11166 whole entry): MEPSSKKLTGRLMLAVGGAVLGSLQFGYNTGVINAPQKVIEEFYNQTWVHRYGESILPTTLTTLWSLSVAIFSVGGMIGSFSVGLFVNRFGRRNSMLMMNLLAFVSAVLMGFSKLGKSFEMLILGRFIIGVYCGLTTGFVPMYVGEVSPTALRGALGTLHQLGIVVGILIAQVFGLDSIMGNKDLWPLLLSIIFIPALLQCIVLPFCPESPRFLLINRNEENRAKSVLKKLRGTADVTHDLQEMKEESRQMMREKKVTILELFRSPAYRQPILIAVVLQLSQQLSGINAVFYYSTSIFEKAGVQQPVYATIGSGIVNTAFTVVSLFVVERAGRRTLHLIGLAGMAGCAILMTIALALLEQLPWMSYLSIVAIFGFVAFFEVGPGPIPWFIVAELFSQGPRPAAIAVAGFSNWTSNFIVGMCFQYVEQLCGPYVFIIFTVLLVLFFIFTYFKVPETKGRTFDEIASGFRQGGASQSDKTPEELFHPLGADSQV

Experiment [2] deals with Hexose transporter 1 (Plasmodium falciparum) (UniProt O97467). Kind of experiment: ST_JUDE_LEISH: Cytotoxicity at 2uM final concentration against transgenic Leishmania Mexicana promastigotes LmPfHT that are glucose transport deficient and complemented with the Plasmodium falciparum hexose transporter. Activity is measured by DNA content using SYBR green in vitro.
In experiment [3] the target is Glucose transporter (Leishmania mexicana) (UniProt O61059). Kind of experiment: ST_JUDE_LEISH: Cytotoxicity at 2uM final concentration against transgenic Leishmania Mexicana promastigotes LmGT2 that are glucose transport deficient and complemented with the L. Mexicana glucose transporter 2. Activity is measured by DNA content using SYBR green in vitro.

Regarding `COc1cc2nc(N3CCC(CNC(=O)c4cc(Br)c(Br)s4)CC3)nc(N)c2cc1OC`, the inhibition in experiment [1] came to 9.57%; in experiment [2], 9.82%; in experiment [3], 6.92%.

Consider `CC(C)n1c(C2CCN(CC3CCN(C(=O)/C=C/c4ccc(Cl)c(Cl)c4)CC3)CC2)nc2ccccc21`, for which the inhibition is 0.12% in experiment [1], -1.72% in experiment [2] and -0.72% in experiment [3].

Consider `CCc1c(CCNCCCCCCNCCc2ccc([N+](=O)[O-])cc2)ccc(O)c1O`, for which the inhibition in experiment [1] is -1.33%; in experiment [2], -0.9%; in experiment [3], 0.31%.

Regarding `O=C(Nc1ccc(OC2CCN(Cc3ccc(F)cc3)C2)c(Cl)c1)c1ccccc1` (stereo unspecified), the inhibition in experiment [1] came to 8.62%; in experiment [2] it was 9.58%; in experiment [3] it was 4.94%.

On to `Cc1nc2ccccn2c1C1(O)C(=O)Nc2c(Cl)cc(Cl)cc21` (stereo unspecified), for which the inhibition in experiment [1] amounted to 5.72%; in experiment [2], 4.95%; in experiment [3], 2.71%.

Turning to `c1cc(CNCC2CCCO2)cc(-c2cccc(-c3nc4ccccc4[nH]3)c2)c1` (stereo unspecified), the figures for the inhibition in experiment [1], in experiment [2] and in experiment [3] were 1.58%, 1.76% and -0.18%, respectively.

With `COc1cc(SC)c(Br)cc1-c1nc2ccncc2[nH]1`, the inhibition in experiment [1] was 3.09%; in experiment [2], 2.12%; in experiment [3], 4.52%.

For `CN1CCC(C(=O)N(Cc2ccc(-c3ccc(CNCCc4ccccc4)cn3)cc2)C2CCN(Cc3ccccc3)CC2)CC1`, the inhibition in experiment [1] is 0.71%; in experiment [2] it was 1.1%; in experiment [3], -0.74%.

Turning to `O=C(/C=C/c1cccc(Br)c1)NCCCCCN1CCC(c2c[nH]c3ccccc23)CC1`, the inhibition in experiment [1] turned out to be 3.71%; in experiment [2], 2.1%; in experiment [3], 5.42%.

For the molecule `COc1cc(CCNc2nc(NCc3ccccc3-c3ccccc3)nc(N3CCC(N)CC3)n2)ccc1O`, the inhibition in experiment [1] was 4.17%; in experiment [2], 0.92%; in experiment [3], 2.4%.

For `O=C(/C=C/c1ccc(I)cc1)NCCCCCN1CCC(c2c[nH]c3ccc(O)cc23)CC1`, the results for the inhibition in experiment [1], in experiment [2] and in experiment [3] were 1.49%, 1.64% and 1.49%, respectively.

As to `CCOC(=O)c1ccc(-c2cnoc2-c2cc(CC)c(OC)cc2O)o1`, the inhibition in experiment [1] is -0.08%; in experiment [2] it was 1.08%; in experiment [3], 1.38%.

`CCOC(=O)c1cn(CC)c2cc(N(C)CCc3ccc(OC)c(OC)c3)c(F)cc2c1=O`: the inhibition in experiment [1] came to 2.15%; in experiment [2], 1.21%; in experiment [3], 1.68%.

`O=C(Nc1cccc(CN2CCCN(Cc3ccc(F)cc3)CC2)c1)c1ccc(Cl)c(Cl)c1`: the results for the inhibition in experiment [1], in experiment [2] and in experiment [3] were 4.82%, 4.15% and 0.56%, respectively.

In the case of `COc1ccc2ncc(F)c([C@@H](O)CN3CCC(NCc4ccc5c(c4)NCCS5)CC3)c2n1`, the values for the inhibition in experiment [1], in experiment [2] and in experiment [3] were 8.36%, 8.01% and -5.06%, respectively.

With `CC(C)C[C@H](NC(=O)[C@H](Cc1ccccc1)NC(=O)CCN1C(=O)COc2ccc(C(=O)O)cc21)C(=O)NC(CC1CCCCC1)C(O)CC(=O)NCCCn1ccnc1` (stereo partly specified), the inhibition stood at 9.79% in experiment [1], 6.73% in experiment [2] and 9.78% in experiment [3].

As to `O=C(N[C@H]1CCCC[C@H]1C(=O)O)c1ccccc1`, the inhibition in experiment [1] is 0.5%; in experiment [2] it was 1.61%; in experiment [3], 0.81%.
